Data published in PubChem BioAssay AID1159580 (chemical genetic matrix, 2015).
“And” between values parts separate entries of the source, which are not always exact repeats. Identical values can stand only once. In all, about 5,500 compounds went through this assay and about 2,000 (36%) were called active. Inconclusive results (about 18%) are left out. Rule as the data show it: active = normalized growth mostly below about 0.91 (no sharp cut-off); inconclusive = no clear call, values can overlap the other calls; inactive = mostly above about 0.92. This is one part of the list.

Assay: chemical genetic growth profiling, strain panel (AID 1159580);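 also: tested at 20 µM; growth read once vehicle control cultures reached saturation at 30 °C; 1 = growth at the plate median or of vehicle wells; lower values mean less growth of the strain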
Conditions: S. cerevisiae deletion strains, growth OD

Measured: normalized growth

COc1c(O)cccc1O
inactive: locus YAL013W, strain DEP1, active compounds read low 0.993 | locus YAL021C, strain ccr4, active compounds read low 0.997 | locus YAL026C, strain drs2, active compounds read low 1.04 | locus YAL030W, strain snc1, active compounds read low 1.02 | locus YBL061C, strain skt5, active compounds read low 1.02 | locus YBR009C, strain hhf1, active compounds read low 1.01 | locus YBR021W, strain FUR4, active compounds read low 1.04 | locus YBR023C, strain chs3, active compounds read low 1.02 | locus YBR171W, strain sec66, active compounds read low 1.03 | locus YBR229C, strain ROT2, active compounds read low 1.01 | locus YBR231C, strain swc5, active compounds read low 1.03 | locus YBR279W, strain paf1, active compounds read low 1.02 | locus YCL011C, strain gbp2, active compounds read low 1.04 | locus YCL016C, strain dcc1, active compounds read low 1.02 | locus YCL029C, strain bik1, active compounds read low 1.01 | locus YCL061C, strain MRC1, active compounds read low 1.02 | locus YCL069W, strain vba3, active compounds read low 1.03 | locus YCR088W, strain abp1, active compounds read low 1.02 | locus YDL005C, strain med2, active compounds read low 1.03 | locus YDL035C, strain GPR1, active compounds read low 1.02 | locus YDL040C, strain nat1, active compounds read low 1.01 | locus YDL074C, strain BRE1, active compounds read low 1.09 | locus YDL101C, strain DUN1, active compounds read low 1.01 | locus YDL134C, strain PPH21, active compounds read low 1.06 | locus YDL185W, strain tfp1, active compounds read low 1.02 | locus YDL192W, strain arf1, active compounds read low 1.04 | locus YDR001C, strain nth1, active compounds read low 1.02 | locus YDR069C, strain doa4, active compounds read low 1.02 | locus YDR101C, strain arx1, active compounds read low 1 | locus YDR137W, strain rgp1, active compounds read low 1.04 | locus YDR150W, strain NUM1, active compounds read low 0.999 | locus YDR159W, strain sac3, active compounds read low 1.02 | locus YDR162C, strain NBP2, active compounds read low 1.03 | locus YDR195W, strain ref2 1.02 | locus YDR297W, strain sur2, active compounds read low 1.05 | locus YDR318W, strain mcm21, active compounds read low 1.03 | locus YDR334W, strain swr1, active compounds read low 1.03 | locus YDR335W, strain msn5, active compounds read low 1.03 | locus YDR388W, active compounds read low 0.996 | locus YDR392W, strain spt3, active compounds read low 1.02 | locus YDR502C, strain sam2, active compounds read low 1.03 | locus YEL003W, strain gim4, active compounds read low 1.02 | locus YEL037C, strain rad23, active compounds read low 1.02 | locus YEL061C, strain CIN8 (second series), active compounds read low 1.02 | locus YEL061C, strain CIN8, active compounds read low 0.973 | locus YER015W, strain faa2, active compounds read low 1.02 | locus YER016W, strain bim1, active compounds read low 1.02 | locus YER110C, active compounds read low 1.02 | locus YER111C, strain swi4, active compounds read low 1.02 | locus YER155C, strain BEM2 (second series), active compounds read low 1.01 | locus YER155C, strain BEM2, active compounds read low 0.997 | locus YER167W, strain BCK2, active compounds read low 0.98 | locus YFR010W, strain ubp6, active compounds read low 1.03 | locus YGL078C, strain dbp3, active compounds read low 1.04 | locus YGL086W, strain mad1, active compounds read low 1.03 | locus YGL167C, strain pmr1, active compounds read low 1.03 | locus YGL173C, strain kem1, active compounds read low 1.02 | locus YGL227W, strain vid30, active compounds read low 1.02 | locus YGL240W, strain doc1, active compounds read low 1.02 | locus YGL248W, strain PDE1, active compounds read low 1.04 | locus YGL253W, strain hxk2, active compounds read low 1.05 | locus YGR135W, strain pre9, active compounds read low 1.04 | locus YGR252W, strain gcn5, active compounds read low 1.13 | locus YHR013C, strain ard1, active compounds read low 1.04 | locus YHR027C, strain rpn1, active compounds read low 1.02 | locus YHR030C, strain SLT2, active compounds read low 1.01 and 1.06 | locus YHR079C, strain IRE1 (second series), active compounds read low 1.01 | locus YHR079C, strain IRE1, active compounds read low 1.05 | locus YHR094C, strain hxt1, active compounds read low 1.01 | locus YHR129C, strain ARP1, active compounds read low 0.99 | locus YHR142W, strain chs7, active compounds read low 1.07 | locus YHR200W, strain rpn10, active compounds read low 1.02 | locus YIL066C, strain RNR3, active compounds read low 1.01 | locus YIL073C, strain SPO22, active compounds read low 1.14 | locus YIL125W, strain kgd1, active compounds read low 1 | locus YIR030C, strain dcg1, active compounds read low 1.02 | locus YJL092W, strain hpr5, active compounds read low 1.02 | locus YJL095W, strain BCK1 (second series), active compounds read low 1.02 | locus YJL095W, strain BCK1, active compounds read low 1.11 and 1.04 | locus YJL115W, strain asf1, active compounds read low 1.04 | locus YJL129C, strain trk1, active compounds read low 1.06 | locus YJL134W, strain LCB3, active compounds read low 0.999 | locus YJL154C, strain vps35, active compounds read low 1.02 | locus YJL164C, strain tpk1, active compounds read low 1.02 | locus YJL166W, strain qcr8, active compounds read low 1.03 | locus YJL168C, strain set2, active compounds read low 1.01 | locus YJL187C, strain SWE1 (second series), active compounds read low 1.03
